Measured values as given in PubChem BioAssay (NCATS).
Inconclusive results are not listed. Activity calls are given as the source filed them. Calls come from the whole dose curve; as a rule, active = well fitted curve in the direction sought with a large enough effect; inconclusive = small, poorly fitted or top-dose-only effect, or another doubt; inactive = no such curve, though single readings can be large; an effect the other way counts as inactive or inconclusive.

What was measured:
CRL-7250 = normal cell line; test: Cytotoxic Profiling of Annotated Libraries Using Quantitative High-Throughput Screening (AID 1296008); conditions: Five cell lines viability, CellTiter-Glo ATP luminescence, 48-72 h; max response: stronger effect = lower value; note: nearly all actives have a fitted effect of over 60% in size; for max response: % is set by controls: 0 for no effect and ±100 for the full control effect
How it was run: (§1)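 Compounds were pin-transferred onto cells and incubated 48 or 72 hr at 37 degree Celsius, 95% humidity. CellTiter-Glo was added, plates sat 10 min at room temperature, then ATP-coupled luminescence was imaged as the viability read-out.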

HEK293 = test: as above; conditions: Five cell lines viability, CellTiter-Glo ATP luminescence, 48-72 h; max response: stronger effect = lower value
How it was run: as §1

HaCat [1] = test: as above; conditions: Five cell lines viability, CellTiter-Glo ATP luminescence, 48-72 h; max response: stronger effect = lower value
How it was run: as §1

KB-3-1 = test: as above; conditions: Five cell lines viability, CellTiter-Glo ATP luminescence, 48-72 h; max response: stronger effect = lower value
How it was run: as §1

NIH3T3 = test: as above; conditions: Five cell lines viability, CellTiter-Glo ATP luminescence, 48-72 h; max response: stronger effect = lower value
How it was run: as §1

HACAT [2] = test: qHTS assay to identify novel small-molecules to repurpose for Merkel cell carcinoma treatment (AID 1296009); conditions: MCC and control cell lines, CellTiter-Glo viability, 72 h; at 44.8 µM (top of the series) unless noted; note: nearly all actives have a fitted effect of over 60% in size
How it was run: (§2)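 qHTS format: cells treated with library compounds in DMSO across 8 (NPC) or 11 (MIPE) concentrations. Readout after 72 hr at 37 degree celsius was CellTiter-Glo luminescence.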

HEK293T = test: as above; conditions: MCC and control cell lines, CellTiter-Glo viability, 72 h; series mostly up to 44.8 µM
How it was run: as §2

C33A = test: Primary qHTS to identify gynecologic anti-cancer compounds using libraries of approved drugs and bioactive compounds (AID 1345084); conditions: Gynecologic cancer cell panel viability, ATPlite luminescence, 48 h; series mostly up to 57.5 µM; note: % is set by controls: 0 for no effect and ±100 for the full control effect; nearly all actives have a fitted effect of over 55% in size
How it was run: (§3)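 In this quantitative HTS, cell killing is estimated from loss of ATP-dependent luciferase light. Cells see five compound concentrations over a 48 h exposure.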

CAOV3 = test: as above; conditions: Gynecologic cancer cell panel viability, ATPlite luminescence, 48 h; series mostly up to 57.5 µM
How it was run: as §3

CASKI = test: as above; conditions: Gynecologic cancer cell panel viability, ATPlite luminescence, 48 h; series mostly up to 57.5 µM
How it was run: as §3

Es-2 = test: as above; conditions: Gynecologic cancer cell panel viability, ATPlite luminescence, 48 h; series mostly up to 57.5 µM
How it was run: as §3

HeLa = test: as above; conditions: Gynecologic cancer cell panel viability, ATPlite luminescence, 48 h; series mostly up to 57.5 µM
How it was run: as §3

C[C@@H]1O[C@@H](O[C@H]2[C@H](OC(=O)[C@]34CCC(C)(C)C[C@H]3C3=CCC5[C@@]6(C)C[C@H](O)[C@H](O[C@@H]7O[C@H](CO)[C@@H](O[C@@H]8O[C@H](CO)[C@@H](O)[C@H](O)[C@H]8O)[C@H](O)[C@H]7O)[C@@](C)(CO)C6[C@H](O)C[C@@]5(C)[C@]3(C)C[C@H]4O)OC[C@H](O)[C@@H]2O)[C@H](O)[C@H](O)[C@H]1O[C@@H]1OC[C@@H](O)[C@H](O[C@@H]2OC[C@](O)(CO)[C@H]2O)[C@H]1O (stereo partly specified)
inactive: max response (CRL-7250) 4.17% | outcome (HEK293) | outcome (HaCat [1]) | outcome (KB-3-1) | max response (NIH3T3) 4.2% | outcome (HACAT [2]) inactive [at 9.27 µM] | outcome (HEK293T) inactive [at 9.27 µM] | activity change, negative = cytotoxicity (C33A) 12.9% [at 6.55 µM] | activity change, negative = cytotoxicity (CAOV3) 18.5% [at 6.55 µM] | activity change, negative = cytotoxicity (CASKI) 12.9% [at 6.55 µM] | activity change, negative = cytotoxicity (Es-2) 5.24% [at 6.55 µM] | activity change, negative = cytotoxicity (HeLa) 5.03% [at 6.55 µM]

CC1(C)CC[C@]2(C(=O)O)CC[C@]3(C)C(=CCC4[C@@]5(C)C[C@H](O)[C@H](O[C@@H]6OC[C@H](O)[C@H](O)[C@H]6O)[C@@](C)(CO)C5CC[C@]43C)[C@@H]2C1 (stereo partly specified)
inactive: outcome (CRL-7250) | outcome (HEK293) | outcome (HaCat [1]) | outcome (KB-3-1) | max response (NIH3T3) 2.89% | outcome (HACAT [2]) inactive [at 17.4 µM] | Potency (HEK293T) | Potency (C33A) | Potency (CAOV3) | Potency (CASKI) | Potency (Es-2) | Potency (HeLa)

O=C(O)[C@H]1CCCC[C@H]1C(=O)N1CCc2ccccc2[C@H]1CN1C(=O)c2ccccc2C1=O
inactive: max response (CRL-7250) 1.46% | outcome (HEK293) | outcome (HaCat [1]) | outcome (KB-3-1) | max response (NIH3T3) 2.69% | outcome (HACAT [2]) | Potency (HEK293T) | Potency (C33A) | Potency (CAOV3) | Potency (CASKI) | Potency (Es-2) | Potency (HeLa)

O=C(O)c1cc(O[C@@H]2O[C@H](CO[C@@H]3OC[C@@H](O)[C@H](O)[C@H]3O)[C@@H](O)[C@H](O)[C@H]2O)c2ccccc2c1O
inactive: max response (CRL-7250) 3.92% | outcome (HEK293) | outcome (HaCat [1]) | outcome (KB-3-1) | max response (NIH3T3) -7.85% | outcome (HACAT [2]) inactive [at 17.4 µM] | Potency (HEK293T) | Potency (C33A) | Potency (CAOV3) | Potency (CASKI) | Potency (Es-2) | Potency (HeLa)

C=C[C@](C)(CC/C=C(\C)C(=O)O)O[C@@H]1OC[C@H](O)[C@H](O)[C@H]1O
inactive: max response (CRL-7250) -0.0118% | outcome (HEK293) | outcome (HaCat [1]) | max response (KB-3-1) 3.33% | max response (NIH3T3) 2.21% | outcome (HACAT [2]) | Potency (HEK293T) | Potency (C33A) | Potency (CAOV3) | Potency (CASKI) | Potency (Es-2) | Potency (HeLa)

C=C1CCC2C(C)(CO[C@@H]3O[C@H](CO)[C@@H](O)[C@H](O)[C@H]3O)C(O)CCC2(C)C1C(=O)CC1=CCOC1=O (stereo partly specified)
inactive: max response (CRL-7250) -10.6% | outcome (HEK293) | outcome (HaCat [1]) | max response (KB-3-1) 4.59% | max response (NIH3T3) 1.1% | outcome (HACAT [2]) inactive [at 17.4 µM] | Potency (HEK293T) | Potency (C33A) | Potency (CAOV3) | Potency (CASKI) | Potency (Es-2) | Potency (HeLa)

CC(=O)N1CCN(NC(=O)c2ccc(F)cc2)CC1
inactive: max response (CRL-7250) -0.968% | outcome (HEK293) | outcome (HaCat [1]) | max response (KB-3-1) 8.34% | max response (NIH3T3) -3.31% | outcome (HACAT [2]) | Potency (HEK293T) | Potency (C33A) | Potency (CAOV3) | Potency (CASKI) | Potency (Es-2) | Potency (HeLa)

C/C=C(\C)C(=O)O[C@H]1[C@H](O)[C@]2(COC(C)=O)[C@H](O)C[C@]3(C)C(=CCC4[C@@]5(C)CC[C@H](O[C@@H]6O[C@H](C(=O)O)[C@@H](O[C@@H]7O[C@H](CO)[C@@H](O)[C@H](O)[C@H]7O)[C@H](O)[C@H]6O[C@@H]6O[C@H](CO)[C@@H](O)[C@H](O)[C@H]6O)[C@](C)(CO)C5CC[C@]43C)[C@@H]2CC1(C)C (stereo partly specified)
inactive: max response (CRL-7250) -9.07% | outcome (HEK293) | outcome (HaCat [1]) | outcome (KB-3-1) | max response (NIH3T3) 2.26% | outcome (HACAT [2]) inactive [at 9.27 µM] | outcome (HEK293T) inactive [at 9.27 µM] | activity change, negative = cytotoxicity (C33A) 1.25% [at 11.6 µM] | activity change, negative = cytotoxicity (CAOV3) -14.1% [at 11.6 µM] | activity change, negative = cytotoxicity (CASKI) 1.43% [at 11.6 µM] | activity change, negative = cytotoxicity (Es-2) 5.46% [at 11.6 µM] | activity change, negative = cytotoxicity (HeLa) 15.8% [at 11.6 µM]

C/C=C1/[C@H](O[C@@H]2O[C@H](CO)[C@@H](O)[C@H](O)[C@H]2O)OC=C(C(=O)OC)[C@H]1CC(=O)O[C@@H]1O[C@H](CO)[C@@H](O)[C@H](O)[C@H]1O
inactive: outcome (CRL-7250) | outcome (HEK293) | outcome (HaCat [1]) | outcome (KB-3-1) | max response (NIH3T3) 4.1% | outcome (HACAT [2]) inactive [at 17.4 µM] | Potency (HEK293T) | Potency (C33A) | Potency (CAOV3) | Potency (CASKI) | Potency (Es-2) | Potency (HeLa)

C=C[C@H]1[C@H](O[C@@H]2O[C@H](CO)[C@@H](O)[C@H](O)[C@H]2O)OC=C(C(=O)OC)[C@H]1C[C@@H]1N[C@H](C(=O)O)Cc2c1[nH]c1ccccc21
inactive: max response (CRL-7250) 2.01% | outcome (HEK293) | outcome (HaCat [1]) | max response (KB-3-1) -4.8% | max response (NIH3T3) -2.92% | outcome (HACAT [2]) inactive [at 17.4 µM] | Potency (HEK293T) | Potency (C33A) | Potency (CAOV3) | Potency (CASKI) | Potency (Es-2) | Potency (HeLa)

CC(C)C(=O)O[C@@H]1[C@@H](O)[C@@H](O[C@H]2O[C@H](CO)[C@@H](O)[C@H](O)[C@H]2O)O[C@H](CO)[C@H]1O
inactive: max response (CRL-7250) -2.11% | outcome (HEK293) | outcome (HaCat [1]) | max response (KB-3-1) 3.97% | max response (NIH3T3) 1.16% | outcome (HACAT [2]) inactive [at 17.4 µM] | Potency (HEK293T) | Potency (C33A) | Potency (CAOV3) | Potency (CASKI) | Potency (Es-2) | Potency (HeLa)

C=C1CC23CC1(O)CCC2C1=CC2OC(=O)C(C)(C2O)C1C3C(=O)O (stereo unspecified)
inactive: max response (CRL-7250) -8.2% | outcome (HEK293) | outcome (HaCat [1]) | outcome (KB-3-1) | max response (NIH3T3) -19.3% | outcome (HACAT [2]) | Potency (HEK293T) | Potency (C33A) | Potency (CAOV3) | Potency (CASKI) | Potency (Es-2) | Potency (HeLa)

CC(=O)N1c2ccccc2C2(O)CC3C(=O)NC(CC(C)C)C(=O)N3C12 (stereo unspecified)
inactive: max response (CRL-7250) 1.79% | outcome (HEK293) | outcome (HaCat [1]) | max response (KB-3-1) 2.12% | max response (NIH3T3) 1.77% | outcome (HACAT [2]) | Potency (HEK293T) | Potency (C33A) | Potency (CAOV3) | Potency (CASKI) | Potency (Es-2) | Potency (HeLa)
